Data: PMC7862700, “An all-to-all approach to the identification of sequence-specific readers for epigenetic DNA modifications on cytosine”

Assays:
Experiment in all cases: DAPPL (digital affinity profiling via proximity ligation, sequencing); 10 mM Tris-HCl pH 7.5, 50 mM NaCl, 1 mM DTT, 4% glycerol, room temperature, 30 min; GST-TFs on glutathione beads, 16-mer random dsDNA library, 0.1% formaldehyde crosslink after washing; high values mean tight binding
[1] = target: T1, ELK1 (Homo sapiens, UniProt P19419 1-428); conditions: protein: recombinant; tags: N-terminal GST; dsDNA, one strand shown
T1 sequence: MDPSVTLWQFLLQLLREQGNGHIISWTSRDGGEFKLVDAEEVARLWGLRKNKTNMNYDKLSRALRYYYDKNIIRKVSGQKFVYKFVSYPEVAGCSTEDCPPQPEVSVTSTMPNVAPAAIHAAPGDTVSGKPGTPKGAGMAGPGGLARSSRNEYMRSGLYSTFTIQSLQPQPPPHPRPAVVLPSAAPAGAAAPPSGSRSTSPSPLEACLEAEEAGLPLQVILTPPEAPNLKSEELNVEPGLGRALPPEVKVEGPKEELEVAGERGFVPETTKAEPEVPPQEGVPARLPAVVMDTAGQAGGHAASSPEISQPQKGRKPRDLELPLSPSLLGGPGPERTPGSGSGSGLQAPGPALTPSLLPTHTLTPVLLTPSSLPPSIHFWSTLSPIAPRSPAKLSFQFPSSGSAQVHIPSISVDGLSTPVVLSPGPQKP
Procedure, shortened: (§1)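 Human transcription factors were made in yeast as GST fusions, captured on glutathione beads and barcoded with DNA. With a tag-only sample included, the pool was incubated with 200 nmole of a random double-stranded 16-mer DNA library in Tris/NaCl/DTT/glycerol buffer at room temperature for 30 min, then crosslinked with 0.1% formaldehyde after washing, ligated by proximity, amplified and sequenced. For binding signal, each hexamer's read frequency for a factor is divided by its frequency for the tag-only sample.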

[2] = target: ELF1 (Homo sapiens, UniProt P32519 1-619); conditions: protein: recombinant; tags: N-terminal GST; dsDNA, one strand shown
Sequence of ELF1 (P32519 whole entry): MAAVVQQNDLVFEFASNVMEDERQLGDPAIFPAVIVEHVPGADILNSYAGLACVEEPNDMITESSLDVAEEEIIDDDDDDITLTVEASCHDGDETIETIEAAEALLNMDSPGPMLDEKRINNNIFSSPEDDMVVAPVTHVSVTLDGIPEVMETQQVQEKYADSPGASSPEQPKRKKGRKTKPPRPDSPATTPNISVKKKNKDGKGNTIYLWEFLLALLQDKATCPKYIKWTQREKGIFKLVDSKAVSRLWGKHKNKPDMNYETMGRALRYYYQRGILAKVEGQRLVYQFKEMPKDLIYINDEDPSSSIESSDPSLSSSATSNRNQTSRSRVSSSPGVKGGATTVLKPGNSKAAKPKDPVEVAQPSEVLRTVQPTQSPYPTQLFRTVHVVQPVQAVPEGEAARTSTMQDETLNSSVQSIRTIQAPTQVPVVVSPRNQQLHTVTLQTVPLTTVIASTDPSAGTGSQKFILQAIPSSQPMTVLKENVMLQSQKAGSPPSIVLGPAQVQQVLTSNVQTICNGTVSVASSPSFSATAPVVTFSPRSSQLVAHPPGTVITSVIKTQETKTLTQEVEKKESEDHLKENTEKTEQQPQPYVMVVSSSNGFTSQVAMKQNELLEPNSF
Procedure, shortened: as §1

[3] = target: SPIB (Homo sapiens, UniProt Q01892 1-262); conditions: protein: recombinant; tags: N-terminal GST; dsDNA, one strand shown
Sequence of SPIB (Q01892 whole entry): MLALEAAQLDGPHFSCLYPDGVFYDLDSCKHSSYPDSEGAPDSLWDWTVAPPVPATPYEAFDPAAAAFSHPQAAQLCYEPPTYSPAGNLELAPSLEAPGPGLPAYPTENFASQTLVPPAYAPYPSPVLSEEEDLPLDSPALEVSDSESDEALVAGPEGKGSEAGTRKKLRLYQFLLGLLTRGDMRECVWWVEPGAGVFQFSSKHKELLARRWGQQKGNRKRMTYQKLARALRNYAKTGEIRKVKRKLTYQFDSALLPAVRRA
Procedure, shortened: as §1

[4] = target: T2, ELK3 (Homo sapiens, UniProt P41970 1-407); conditions: protein: recombinant; tags: N-terminal GST; dsDNA, one strand shown
T2 sequence: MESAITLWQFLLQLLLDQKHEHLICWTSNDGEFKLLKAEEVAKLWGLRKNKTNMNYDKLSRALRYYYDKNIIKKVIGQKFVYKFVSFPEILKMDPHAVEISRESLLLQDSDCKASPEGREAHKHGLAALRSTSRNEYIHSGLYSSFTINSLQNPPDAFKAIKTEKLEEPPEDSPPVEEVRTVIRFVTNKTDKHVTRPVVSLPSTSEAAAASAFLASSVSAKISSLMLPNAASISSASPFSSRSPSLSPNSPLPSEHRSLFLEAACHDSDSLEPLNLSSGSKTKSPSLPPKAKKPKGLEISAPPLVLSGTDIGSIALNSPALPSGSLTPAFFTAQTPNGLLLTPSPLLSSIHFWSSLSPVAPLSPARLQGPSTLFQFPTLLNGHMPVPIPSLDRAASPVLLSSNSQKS
Procedure, shortened: as §1

[5] = target: HSF1 (Homo sapiens, UniProt Q00613 1-529); conditions: protein: recombinant; tags: N-terminal GST; chain copies: 3; dsDNA, one strand shown
Sequence of HSF1 (Q00613 whole entry): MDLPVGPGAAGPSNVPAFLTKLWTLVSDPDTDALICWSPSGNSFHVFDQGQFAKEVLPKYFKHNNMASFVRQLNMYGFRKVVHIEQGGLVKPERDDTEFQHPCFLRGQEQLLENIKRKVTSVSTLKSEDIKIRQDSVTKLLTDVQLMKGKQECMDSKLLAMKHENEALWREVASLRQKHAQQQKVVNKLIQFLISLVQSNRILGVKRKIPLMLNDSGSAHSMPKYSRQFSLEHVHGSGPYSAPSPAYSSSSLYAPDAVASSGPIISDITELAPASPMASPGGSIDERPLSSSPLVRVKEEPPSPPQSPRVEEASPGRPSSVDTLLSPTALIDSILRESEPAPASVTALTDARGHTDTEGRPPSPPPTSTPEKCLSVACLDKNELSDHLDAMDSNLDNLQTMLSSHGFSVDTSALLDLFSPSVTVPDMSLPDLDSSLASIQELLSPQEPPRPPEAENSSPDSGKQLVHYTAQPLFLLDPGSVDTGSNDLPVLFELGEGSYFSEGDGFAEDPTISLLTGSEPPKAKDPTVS
Procedure, shortened: as §1

[6] = target: T3, SPIC (Homo sapiens, UniProt Q8N5J4 1-248); conditions: protein: recombinant; tags: N-terminal GST; dsDNA, one strand shown
T3 sequence: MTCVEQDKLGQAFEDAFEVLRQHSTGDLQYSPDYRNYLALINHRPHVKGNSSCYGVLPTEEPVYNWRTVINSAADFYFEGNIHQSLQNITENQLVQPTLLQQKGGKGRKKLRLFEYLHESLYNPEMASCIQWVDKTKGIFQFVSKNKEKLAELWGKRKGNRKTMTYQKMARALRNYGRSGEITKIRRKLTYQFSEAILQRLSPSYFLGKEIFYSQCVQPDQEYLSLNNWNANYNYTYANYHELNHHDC
Procedure, shortened: as §1

[7] = target: ELF4 (Homo sapiens, UniProt Q99607 1-663); conditions: protein: recombinant; tags: N-terminal GST; dsDNA, one strand shown
Sequence of ELF4 (Q99607 whole entry): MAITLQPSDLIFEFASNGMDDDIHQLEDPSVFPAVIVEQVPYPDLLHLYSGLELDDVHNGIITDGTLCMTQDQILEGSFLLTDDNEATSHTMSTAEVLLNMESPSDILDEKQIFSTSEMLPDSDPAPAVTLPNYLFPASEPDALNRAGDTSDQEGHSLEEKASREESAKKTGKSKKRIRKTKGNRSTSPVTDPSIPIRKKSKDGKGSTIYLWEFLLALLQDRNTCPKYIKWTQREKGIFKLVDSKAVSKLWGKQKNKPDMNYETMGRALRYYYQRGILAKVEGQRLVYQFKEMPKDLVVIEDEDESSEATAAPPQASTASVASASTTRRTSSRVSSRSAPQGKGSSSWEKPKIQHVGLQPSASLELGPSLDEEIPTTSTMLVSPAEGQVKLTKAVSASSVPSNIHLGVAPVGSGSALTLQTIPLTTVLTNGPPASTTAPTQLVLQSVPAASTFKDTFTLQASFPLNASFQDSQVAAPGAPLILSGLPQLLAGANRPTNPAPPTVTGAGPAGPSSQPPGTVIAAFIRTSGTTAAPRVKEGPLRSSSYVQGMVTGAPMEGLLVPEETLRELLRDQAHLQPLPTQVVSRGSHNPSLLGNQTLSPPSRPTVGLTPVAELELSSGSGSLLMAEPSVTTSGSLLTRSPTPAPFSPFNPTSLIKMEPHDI
Procedure, shortened: as §1

[8] = target: T4, ETV2 (Homo sapiens, UniProt O00321 1-342); conditions: protein: recombinant; tags: N-terminal GST; dsDNA, one strand shown
T4 sequence: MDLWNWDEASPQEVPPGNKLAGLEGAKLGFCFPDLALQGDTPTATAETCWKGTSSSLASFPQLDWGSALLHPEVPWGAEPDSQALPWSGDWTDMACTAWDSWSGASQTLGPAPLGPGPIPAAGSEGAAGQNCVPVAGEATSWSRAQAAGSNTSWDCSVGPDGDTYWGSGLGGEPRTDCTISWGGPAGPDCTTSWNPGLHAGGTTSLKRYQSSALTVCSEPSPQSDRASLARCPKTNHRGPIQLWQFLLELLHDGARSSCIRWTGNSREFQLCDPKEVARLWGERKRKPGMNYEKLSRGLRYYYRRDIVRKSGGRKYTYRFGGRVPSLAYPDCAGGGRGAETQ
Procedure, shortened: as §1

[9] = target: T5, ELF3 (Homo sapiens, UniProt P78545 1-371); conditions: protein: recombinant; tags: N-terminal GST; dsDNA, one strand shown
T5 sequence: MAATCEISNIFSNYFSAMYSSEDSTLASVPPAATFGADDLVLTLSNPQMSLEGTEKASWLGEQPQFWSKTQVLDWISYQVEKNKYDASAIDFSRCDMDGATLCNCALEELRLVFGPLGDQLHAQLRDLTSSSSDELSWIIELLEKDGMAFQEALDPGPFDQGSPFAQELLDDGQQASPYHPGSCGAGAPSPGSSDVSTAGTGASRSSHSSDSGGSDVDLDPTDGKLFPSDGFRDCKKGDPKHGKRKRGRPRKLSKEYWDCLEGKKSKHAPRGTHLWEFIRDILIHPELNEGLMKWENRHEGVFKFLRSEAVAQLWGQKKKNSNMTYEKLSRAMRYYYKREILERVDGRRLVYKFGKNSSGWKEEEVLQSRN
Procedure, shortened: as §1

[10] = target: T6, ERF (Homo sapiens, UniProt P50548 1-548); conditions: protein: recombinant; tags: N-terminal GST; dsDNA, one strand shown
T6 sequence: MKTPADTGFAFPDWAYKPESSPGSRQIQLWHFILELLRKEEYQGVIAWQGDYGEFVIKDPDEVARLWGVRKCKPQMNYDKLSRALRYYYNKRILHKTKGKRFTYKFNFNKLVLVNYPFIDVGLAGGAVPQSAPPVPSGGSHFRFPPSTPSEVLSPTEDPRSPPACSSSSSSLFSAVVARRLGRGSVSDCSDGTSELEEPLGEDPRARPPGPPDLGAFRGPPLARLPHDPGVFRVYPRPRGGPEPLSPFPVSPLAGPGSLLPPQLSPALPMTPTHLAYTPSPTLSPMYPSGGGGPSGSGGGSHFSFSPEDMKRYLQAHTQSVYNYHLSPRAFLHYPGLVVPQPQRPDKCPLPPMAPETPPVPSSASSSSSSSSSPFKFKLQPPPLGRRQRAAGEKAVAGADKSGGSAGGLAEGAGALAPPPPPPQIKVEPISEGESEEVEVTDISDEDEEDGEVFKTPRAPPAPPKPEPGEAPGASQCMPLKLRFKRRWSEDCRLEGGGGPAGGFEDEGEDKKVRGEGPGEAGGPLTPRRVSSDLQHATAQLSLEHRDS
Procedure, shortened: as §1

[11] = target: T7, ETV3L (Homo sapiens, UniProt Q6ZN32 1-361); conditions: protein: recombinant; tags: N-terminal GST; dsDNA, one strand shown
T7 sequence: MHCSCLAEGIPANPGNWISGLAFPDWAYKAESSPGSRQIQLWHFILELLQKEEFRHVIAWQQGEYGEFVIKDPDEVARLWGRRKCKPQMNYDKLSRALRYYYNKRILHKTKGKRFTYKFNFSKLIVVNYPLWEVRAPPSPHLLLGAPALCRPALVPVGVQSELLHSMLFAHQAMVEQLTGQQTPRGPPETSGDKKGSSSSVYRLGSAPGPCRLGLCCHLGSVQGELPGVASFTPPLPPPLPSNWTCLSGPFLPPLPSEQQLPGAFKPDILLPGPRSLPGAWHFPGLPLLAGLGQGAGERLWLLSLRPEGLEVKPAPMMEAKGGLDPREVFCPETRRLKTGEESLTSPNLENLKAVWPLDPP
Procedure, shortened: as §1

[12] = target: T8, ETS2 (Homo sapiens, UniProt P15036 1-469); conditions: protein: recombinant; tags: N-terminal GST; dsDNA, one strand shown
T8 sequence: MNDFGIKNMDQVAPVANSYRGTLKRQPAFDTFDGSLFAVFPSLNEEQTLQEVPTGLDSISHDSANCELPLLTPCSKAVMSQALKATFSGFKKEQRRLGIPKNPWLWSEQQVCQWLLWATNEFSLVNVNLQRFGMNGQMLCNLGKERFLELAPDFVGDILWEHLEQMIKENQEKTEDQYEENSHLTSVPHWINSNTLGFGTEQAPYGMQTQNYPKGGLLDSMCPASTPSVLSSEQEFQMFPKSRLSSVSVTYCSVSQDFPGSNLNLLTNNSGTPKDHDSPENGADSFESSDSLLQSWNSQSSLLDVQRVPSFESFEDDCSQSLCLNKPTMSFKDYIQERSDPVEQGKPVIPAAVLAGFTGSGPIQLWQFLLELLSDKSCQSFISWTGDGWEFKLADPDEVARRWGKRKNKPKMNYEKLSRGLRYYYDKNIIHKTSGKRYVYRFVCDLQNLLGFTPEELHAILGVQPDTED
Procedure, shortened: as §1

Sequence	binding signal [1]	binding signal [2]	binding signal [3]	binding signal [4]	binding signal [5]	binding signal [6]	binding signal [7]	binding signal [8]	binding signal [9]	binding signal [10]	binding signal [11]	binding signal [12]
AACCGA	1.02 fold enrichment (6-mer frequency, TF over GST control)	1.04 fold enrichment (6-mer frequency, TF over GST control)	1.03 fold enrichment (6-mer frequency, TF over GST control)	1.01 fold enrichment (6-mer frequency, TF over GST control)	1.04 fold enrichment (6-mer frequency, TF over GST control)	1.09 fold enrichment (6-mer frequency, TF over GST control)	1.02 fold enrichment (6-mer frequency, TF over GST control)	1.13 fold enrichment (6-mer frequency, TF over GST control)	1.04 fold enrichment (6-mer frequency, TF over GST control)	1 fold enrichment (6-mer frequency, TF over GST control)	1.07 fold enrichment (6-mer frequency, TF over GST control)	1.03 fold enrichment (6-mer frequency, TF over GST control)
GAAGGT	–	–	–	–	1.14 fold enrichment (6-mer frequency, TF over GST control)	–	–	–	–	–	–	–
